In one assay the test system is astro (control astrocytes). Put plainly: Drug repurposing screens with cells derived from glioblastoma tumor samples (AID 1345199). Note: nearly all actives have a fitted effect of over 40% in size. The conditions noted are these: viability, ATP luminescence, 48 h; series mostly up to 45.9 µM. An outline of the steps: (§1)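 Primary testing used CD133+ neurospheres from four GBM patients, seven concentrations, 48 h exposure and ATP-based viability; confirmation added three slower-growing patient lines.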

Assay in assay [1]: as above
The conditions noted are these: GBM patient neurospheres viability, ATP luminescence, 48 h. A digest of the protocol:
as §1

Setting [2] is: at 45.9 µM (top of the series), tumour line B.

This note sets out measurements from PubChem BioAssay (NCATS).

Results filed as inconclusive are left out. A number with no mark means an inactive call. Calls of active or inactive are those of the source. Calls come from the whole dose curve; as a rule, active = well fitted inhibition curve with a large enough effect; inconclusive = small, poorly fitted or top-dose-only effect; inactive = flat fitted curve, though single readings scatter.
% is set by controls: 0 for no effect and ±100 for the full control effect; potency is the fitted concentration of half-maximal effect.

As to `CC1=CC(=C(c2ccc(N)cc2)c2ccc(N)cc2)C=CC1=N`, the Potency with astro is 3.16 µM (active).
`C=C[C@]1(C)C[C@@H](OC(=O)CSCCN(CC)CC)[C@]2(C)[C@H](C)CC[C@]3(CCC(=O)[C@H]32)[C@@H](C)[C@@H]1O`: in assay [1] (setting [2]), the activity, negative = cell killing is -23.5%. In addition, the Potency in assay [1] (tumour line A) was 7.94 µM (active). Also, the Potency result in the assay with astro is “inactive”.
Turning to `CNC(=O)C[C@@H](N)C(=O)N[C@@H](C(=O)N[C@@H]1C(=O)N2[C@@H]1SC(C)(C)[C@@H]2C(=O)O)c1ccc(O)cc1`, the activity, negative = cell killing is -11.1% in assay [1] (setting [2]) and -11.3% in assay [1] (at 46.1 µM (top of the series), tumour line C). The Potency entry in the assay on astro was “inactive”.
As for `C=C1C(CCl)(CCl)C2(Cl)C(Cl)C(Cl)C1(Cl)C2(Cl)Cl` (stereo unspecified), the Potency result in the assay on astro is “inactive”.
For `COC(=O)CC[C@H](N)C(=O)O`, the activity, negative = cell killing is -13.7% in assay [1] (setting [2]) and -12.9% in assay [1] (at 45.9 µM (top of the series), tumour line D). Further, the Potency result with astro was “inactive”.
